Compound activity deposited in PubChem BioAssay by several laboratories.
CF NFkB block = inhibitors of PAF-induced NF-kB signaling, primary screen, cell-based, GFP fluorescence, uHTS | inhibition, % at 5 µM | KKLEB NF-kB-GFP reporter, GFP fluorescence overnight | actives 0.86% (n = 360,000);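 active = at least 50% inhibition at 5 µM, scaled per plate between neutral and stimulator controls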;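 note: PAF is a Pseudomonas aeruginosa culture filtrate used as stimulus; plate controls were PAF-stimulated DMSO wells for no effect and unstimulated DMSO wells for full effect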
KKLEB tox = cytotoxicity in KKLEB CF airway cells, primary screen, cytotoxicity control for CF NF-kB inhibitor project, cell-based, uHTS, fluorescence assay plates; KKLEB CF airway cells viability, ATPlite luminescence, overnight; stronger effect = lower value; cells stimulated with P. aeruginosa culture filtrate; activity change (cytotoxicity), % at 5 µM; actives 0.36% (n = 360,000); AID 602141, 2011;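 active = corrected activity change at or below -50% at 5 µM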
HIF-2a inh = HIF-2a reporter inhibitors, primary screen, luminescence, 786-0 RCC cells | inhibition, % at 18.8 µM | 786-0 RCC cells HIF-2a reporter, luciferase luminescence, overnight | actives 0.72% (n = 360,000);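 active = inhibition of the luminescence signal of 40% or more relative to plate controls, in a single-dose primary screen at 18.75 µM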
EBV LMP1 NFkB = EBV LMP1-driven NF-kappaB luciferase reporter inhibitors, primary screen, cell-based, luminescence, single point; LMP1-induced NF-kappaB luciferase reporter cells; inhibition, % at 12.5 µM; actives 0.69% (n = 350,000); AID 504558, 2011; in the data active = inhibition above about 41%; inconclusive = no clear call, values can overlap the other calls;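 note: 0% = neutral control wells and 100% = reference inhibitor control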
Peg3 promoter = Peg3 promoter-driven luciferase inhibitors, primary screen, cell-based, HeLa, luciferase luminescence. AID 588405, 2011. HeLa PEG-Prom luciferase reporter, overnight. inhibition, % at 20 µM. actives 1.7% (n = 360,000);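 active = inhibition of at least 50% at 20 µM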
TRPM1 prom inh = inhibitors of MITF-dependent TRPM1 promoter reporter, primary screen, cell-based, SK-MEL-5, single point, luciferase; SK-MEL-5 TRPM1 promoter luciferase, 24 h; inhibition, % at 12.5 µM; actives 0.83% (n = 330,000); AID 488899, 2010;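 active = mean inhibition across replicates of 60% or more, whatever share of single replicates reaches that level; inconclusive = some that reach 60%, reason not given; inactive = mean inhibition across replicates below 60%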
* marks the source's active call; other numbers are inactive results; ? = inconclusive; . = not tested or not shown. Only some compounds are listed: those with a hit (about 3% of all), similar ones and a draw of the others.

SMILES	CF NFkB block	KKLEB tox	HIF-2a inh	EBV LMP1 NFkB	Peg3 promoter	TRPM1 prom inh
Cc1ccc([C@H]2C[C@H](O)[C@@H](n3cc(-c4ccc(F)cc4)nn3)CN2C(=O)C2CCCCC2)cc1	-2	10	11	-3	0	.
O=C1C=CC(=O)c2c(O)c(N3CCN(CCOCCO)CC3)c(Br)c(O)c21	6	2	87*	82*	53*	97*
Cc1ccc(-c2nnn(CC(=O)N(Cc3cccs3)C(C(=O)NC3CCCC3)c3ccncc3)n2)cc1 (configuration not stated)	4	-21	-17	-4	9	73*
O=C1NC(=S)SC1=Cc1ccc2c(c1)OCO2	39	-24	-137	-8	-78	-1
COc1ccccc1-c1nc(-c2ccccn2)no1	-27	-29	43*	62*	47	45
Cn1ncc2c1NC(c1ccc(F)cc1)SCC2=O (configuration not stated)	-20	8	10	-5	0	.
Clc1ccc2c(c1)C(N1CCNCC1)Cc1ccccc1S2 (configuration not stated)	24	-24	39	-19	104*	94*
Cc1ccc(-n2nnnc2CNC(=O)c2ccc([N+](=O)[O-])o2)cc1C	-22	5	20	-40	22	62*
CN(C)c1cccc(F)c1C(=O)NC(=O)Nc1ccc(Cl)cc1	7	-18	3	4	6	8
CC1CCN(CCCn2c(=S)[nH]c3ccc(N4CCOCC4)cc3c2=O)CC1	8	-67*	13	-10	4	8
O=C(Nc1ccc2[nH]c(=O)[nH]c2c1)c1ccc([N+](=O)[O-])o1	-2	8	16	-5	9	49
OC[C@@H]1CN(Cc2ccc(-c3ccccc3)cc2)C[C@H](n2cnc3c(NCc4ccncc4)ncnc32)O1	-13	2	8	.	27	.
C[C@H]1CN([C@@H](C)CO)C(=O)CCCn2cc(nn2)CO[C@@H]1CN(C)S(C)(=O)=O	10	-1	10	4	-17	.
N=c1n(Cc2ccccc2)c2ccccc2n1CC(O)COc1ccc(Cl)cc1Cl (configuration not stated)	16	-28	7	-13	104*	98*
O=C(CSc1n[nH]c(-c2ccccn2)n1)Nc1ccc(Cl)cc1	10	-1	16	33	53*	22
CCOc1ccccc1-c1nc(CN2CCN(C(=O)c3ccco3)CC2)c(C)o1	6	8	12	-5	-4	12
Cc1cc2nc(-c3ccccc3)c(Cc3cccc(Cl)c3)n2c(C)c1Br	.	.	-55	.	.	.
COc1ccc(-c2n[nH]c(C)c2-c2ccc(Cl)cc2)c(O)c1OC	-8	-26	15	33	72*	12
COC(=O)[C@H]1C[C@H](OC(=O)NCc2ccco2)[C@@]2(O)CN(S(=O)(=O)c3ccc(C)cc3)CC2[C@H]1C(=O)OC (some centres not stated)	-5	2	0	-12	4	.
CC(C)(C)[C@H](NC(=O)c1ccc(N)c(Cl)c1)C(=O)N1CCC[C@H]1C(=O)N[C@H](C#N)CC(=O)O	-6	6	7	.	5	.
COc1ccc(NC(=O)c2oc3ccc(S(=O)(=O)N4CCC5(CC4)OCCO5)cc3c2C)cc1	-11	-19	1	2	69*	43
COc1cc(C2C3=C(Nc4ncnn42)c2ccccc2CC3)cc(OC)c1OC (configuration not stated)	50	-52*	17	-1	-10	?
CC(C)c1nc(SCc2c(F)cccc2Cl)c2c(=O)n(C)c(=O)n(C)c2n1	3	8	6	-14	63*	-15
COc1cc([C@H]2Oc3cc([C@H]4Oc5cc(O)cc(O)c5C(=O)[C@@H]4O)ccc3O[C@@H]2CO)ccc1O	20	-1	1	1	-7	0
CCOC(=O)c1c(N2C(=O)Nc3ccccc3N2O)sc2c1CCCC2	-4	1	17	-2	8	-3
O=C1C=C(C#Cc2ccccc2)C[C@@H](c2ccc(F)cc2)C1	32	-26	26	1	-5	.
CCOc1cc(CNc2ccc3c(c2)OCCO3)cc(Br)c1OCC(N)=O	-4	1	-3	4	-8	-2
